Data: PubChem BioAssay (NCATS)
Results filed as inconclusive are left out. The source made the active and inactive calls. The call rests on the fitted dose curve; in most records, active means well fitted inhibition curve with a large enough effect; inconclusive means small, poorly fitted or top-dose-only effect; inactive means flat fitted curve, though single readings scatter.

How the values were obtained:
Test in all cases: qHTS profiling for inhibitors of Plasmodium falciparum proliferation (AID 504749); further: nearly all actives have a fitted effect of over 60% in size
Details in all cases: P. falciparum in erythrocytes, SYBR Green DNA, 72 h
[1] = tested on: CP286
Procedure, shortened: (§1)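 P. falciparum-infected erythrocytes (0.3% parasitemia, 2.5% hematocrit final) were exposed to compounds for 72 h at 37 C in 5% CO2, then lysed with SYBR Green buffer overnight at room temperature; parasite DNA fluorescence was normalized to artemisinin and DMSO controls.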

[2] = tested on: CP291
Procedure, shortened: as §1

[3] = tested on: CP297
Procedure, shortened: as §1

[4] = tested on: CP305
Procedure, shortened: as §1

[5] = tested on: CP315
Procedure, shortened: as §1

[6] = tested on: CP325
Procedure, shortened: as §1

[7] = tested on: CP329
Procedure, shortened: as §1

[8] = tested on: CP335
Procedure, shortened: as §1

[9] = tested on: DFO2036
Procedure, shortened: as §1

[10] = tested on: DIV14
Procedure, shortened: as §1

Measured: Potency
Potency means the concentration at half of the fitted maximal effect.

CC(=O)O[C@H]1C(=O)[C@@]2(C)[C@H]([C@H](OC(=O)c3ccccc3)[C@]3(O)C[C@H](OC(=O)[C@H](O)[C@@H](NC(=O)c4ccccc4)c4ccccc4)C(C)=C1C3(C)C)[C@]1(OC(C)=O)CO[C@@H]1C[C@@H]2O
active: [1] 178 nM | [2] 478 nM | [3] 757 nM | [4] 601 nM | [5] 478 nM | [6] 536 nM | [7] 601 nM | [8] 269 nM | [9] 282 nM | [10] 0.953 µM

CC[C@]1(O)CC2CN(CCc3c([nH]c4ccccc34)[C@@](C(=O)OC)(c3cc4c(cc3OC)N(C)[C@H]3[C@@](O)(C(=O)OC)[C@H](OC(C)=O)[C@]5(CC)C=CCN6CC[C@]43[C@@H]65)C2)C1 (stereo not given in full)
active: [1] 158 nM | [2] 1900 nM | [3] 3010 nM | [4] 3380 nM | [5] 1690 nM | [6] 3380 nM | [7] 2390 nM | [8] 675 nM | [9] 3550 nM | [10] 6.75 µM
